A number with no mark means an inactive call. The source made the active and inactive calls. Calls follow the shape of the dose curve; as a rule, active = well fitted curve in the direction sought with a large enough effect; inconclusive = small, poorly fitted or top-dose-only effect, or another doubt; inactive = no such curve, though single readings can be large or run the other way.
Target: alpha-glucosidase (Oryza sativa, rice) (UniProt Q653V4)
Test: Counterscreen for Glucocerebrosidase Inhibitors: qHTS Assay for Rice alpha-Glucosidase at pH 5.0 (AID 997);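 also: 0% = full activity with enzyme and -100% = basal without enzyme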
Conditions: rice alpha-glucosidase enzyme activity; series mostly up to 76.9 µM; activity change, negative = inhibition: at the top concentration
Excerpt: NIH Chemical Genomics Center [NCGC]
NIH Molecular Libraries Screening Centers Network [MLSCN]
PI Name: Zheng, Wei [NIH]
Alpha-glucosidase is responsible for hydrolysis of terminal, non-reducing 1,4-linked alpha-D-glucose residues with release of alpha-D-glucose. It is a lysosomal hydrolase that is required for the degradation of a small percentage (1-3%) of cellular glycogen in human. Deficiency of this enzyme results in glycogen-storage disease type II (GSDII), also referred to as Pompe disease, an autosomal recessive disorder. Structurally normal glycogen is accumulated in lysosomes and cytoplasm in affected patients, primarily in muscle tissues. Excessive glycogen storage within lysosomes may interrupt normal functioning of other organelles and leads to cellular injury. In turn, this leads to enlargement and dysfunction of the entire organ involved (eg, cardiomyopathy and muscle weakness).
It has reported that the improper folding and trafficking of alpha-glucosidase resulted from the genetic mutations may account for a significant number of Prope patients. […] We optimized this alpha-glucosidase assay in 1536-well plate format for identifying the novel small molecule inhibitors with the structures other than the sugar analogs in order to develop the new pharmacological chaperones.
NCGC Assay Protocol Summary:
This is a fluorogenic enzyme assay with 4-methylumbelliferyl-alpha-D-pyranoside as the substrate and rice alpha-glucosidase as the enzyme preparation. Upon the hydrolysis of this fluorogenic substrate, the resulting product, 1. 4-methyllumbelliferone, can be excited at 365 nm and emits at 440 nm which can be detected by a standard fluorescence plate reader. Data were normalized to the controls for basal activity (without enzyme) and 100% activity (with enzyme). In the AC50 values were determined from concentration-response data modeled with the standard Hill equation.
Assay buffer: 50 mM citric acid, 0.005% Tween-20, pH 5.0. (pH 5.0 is an optimal condition for this enzyme assay)
1536-well assay protocol for the human alpha-glucosidase:
(1) Add 2 ul/well of enzyme (4 nM final)
(2) Add 23 nL compounds in DMSO solution. The final titration was 0.7 nM to 77 uM.
(3) Add 1 ul of substrate (400 uM final)
(4) Incubate at room temperature for 20 min.
(5) Add 2 ul stop solution (1M NaOH and 1M Glycine mixture, pH 10)
(6) Detect the assay plate in a ViewLux plate reader (PerkinElmer) with Ex=365 nm and Em=440nm.
Keywords: Alpha-glucosidase, Prope Disease, pharmacological chaperone, chaperone therapy, high throughput screening, alpha-glucosidase inhibitor, MLSMR, MLSCN, NIH Roadmap, qHTS and NCGC

SMILES	activity change, negative = inhibition	outcome
c1ccc2sc(C3(N4CCCCC4)CCCCC3)cc2c1	-4.65%	–
c1ccc(CCCN2CCN(CCOC(c3ccccc3)c3ccccc3)CC2)cc1	-8.27%	–
Cn1cnc(CCN)c1	-2.7%	–
Cc1c(C(=O)c2cccc3ccccc23)c2cccc3c2n1[C@H](CN1CCOCC1)CO3	-16%	–
NCCc1c[nH]c2ccccc12	-1.56%	–
CC1=NN=C(c2ccc(N)cc2)c2cc3c(cc2C1)OCO3	-1.23%	–
CCCN(CCC)[C@@H]1CCc2ccc(O)cc2C1	–	inactive
O=C(O)Cc1cnc[nH]1	0.33%	–
CC(C)Oc1cccnc1N(C)C1CCN(Cc2ccccc2)CC1	-3.83%	–
NC(N)=NOCCC(N)C(=O)O (stereo unspecified)	-3.19%	–
S=C(NC1CCCCC1)N1CCC(c2cnc[nH]2)CC1	-2.18%	–
CCCCc1ccc(C(=O)O)nc1	1.94%	–
CCCN1CCC[C@H](c2cccc(O)c2)C1	–	inactive
O=C1CCCN1CC#CCN1CCCC1	-0.585%	–
CN[C@@H]1C[C@@H](c2ccc(Cl)c(Cl)c2)c2ccccc21	-3.03%	–
C[C@@H]1O[C@H](C[N+](C)(C)C)C[C@H]1O	-2.74%	–

SMILES	activity change, negative = inhibition	outcome
Cc1nc(-c2ccc(-c3ccc(C(=O)N4CCc5cc6c(cc54)C4(CCN(C)CC4)CO6)cc3)c(C)c2)no1	-6.25%	–
COc1ccc2c(c[n+](C)c3c4cc5c(cc4ccc23)OCO5)c1OC	-1.4%	–
CC[C@@]1(O)C(=O)OCc2c1cc1n(c2=O)Cc2cc3ccccc3nc2-1	139%	–
NCCc1c[nH]c2ccc(O)cc12	3.94%	–
O=C(O)CC[N+](=O)[O-]	0.891%	–
Clc1cnc(Oc2ccc(Oc3ncc(Cl)cc3Cl)cc2)c(Cl)c1	-1.43%	–
C#CCOC(=O)C1=CCCN(C)C1	-1.44%	–
C[C@]12N[C@H](Cc3ccccc31)c1ccccc12	–	inactive
CNCCc1ccc(O)c(O)c1	-5.14%	–
NC(=NCCC[C@H](N)C(=O)O)N[N+](=O)[O-]	1.84%	–
Cc1nccc2c1[nH]c1ccccc12	0.544%	–
CNCCc1c[nH]c2ccc(O)cc12	0.268%	–
CCCN1CCO[C@@H]2c3cc(O)ccc3OC[C@H]21	–	inactive
NCc1cc(=O)[nH]o1	-1.28%	–
CC(=O)NCCc1c[nH]c2ccccc12	-3.46%	–
